Test results published in PubChem BioAssay (NCATS).
Records with an inconclusive call do not appear. Where a call stands in place of a potency, no number is given. Active and inactive are the calls of the source. The call rests on the fitted dose curve; in most records, active means well fitted curve in the direction sought with a large enough effect; inconclusive means small, poorly fitted or top-dose-only effect, or another doubt; inactive means no such curve, though single readings can be large or run the other way.

These compounds were tested against phosphoglycerate mutase (Leishmania major) (UniProt Q4Q090) (assay: qHTS Validation Assay to Find Inhibitors of Phosphoglycerate Mutase (AID 504548)). Conditions: biochemical enzyme activity; Potency: inhibition qHTS; series mostly up to 57.5 µM.
Description: NIH Molecular Libraries Probe Production Network [MLPCN]
NIH Chemical Genomics Center [NCGC]
PI Name: Malcolm Walkinshaw, University of Edinburgh
Several species of the Trypanosomatidae family of parasitic protozoans cause a spectrum of diseases throughout the tropical and subtropical world. Sleeping sickness, caused by two subspecies of Trypanosoma brucei, is endemic to areas of sub-Saharan Africa, while Chagas disease, a manifestation of Trypanosoma cruzi infection, is prevalent throughout Central and South America. In addition, many species of Leishmania are responsible for a range of cutaneous and visceral diseases, causing ulcers, destructive lesions and kalaazar, a lethal infection of the viscera. Collectively, these organisms infect 30 million people worldwide (~500 million live in endemic areas), and account for ~130,000 deaths annually. Given their debilitating and prevalent nature, trypanosomatid parasites impose a heavy medical, economic and social burden on entire populations, primarily in the developing world. The problem is further exacerbated by the fact that existing treatments have progressed little in the past 50 years, and current drugs show high toxicity and poor efficacy.
Blood-stream stages of T. brucei are entirely dependent on glycolysis as a source of ATP, and the tricarboxylic acid cycle and oxidative phosphorylation are both repressed. Glycolysis in axenically cultured T. cruzi, representing the intracellular pathogenic stage, is also essential for these parasites. […] Previous studies have shown that the glycolytic enzyme, phosphoglycerate mutase (PGAM), is a viable target for drugs to kill these parasites. […] Furthermore, the cobalt centers present within PGAM are only found in trypanosomatid and plant PGAMs, and are known to be required for activity, thereby providing an additional target. Moreover, trypanosomatid PGAMs are completely different from the enzyme that performs the same function in humans: the parasite and host enzymes share no structural or even mechanistic features; specificity is therefore unlikely to be an issue.
NCGC Assay Protocol Summary:
Briefly, 3ul of substrate buffer (all columns) are dispensed into Greiner white solid bottom 1536-well assay plates. Compounds are then transferred via Kalypsys pin tool equipped with 1536-pin array (10nl slotted pins, V&P Scientific, San Diego, CA). Following addition of compound, 1ul of Lm PGAM (1.25nM final concentration, columns […]) is added to initiate the reaction; columns 3-4 receive only TEA buffer as negative controls. The plates are then incubated at room temperature for 45 minutes. Kinase-GloPlus reagent is added (2ul) and plates incubated for 10 minutes, before being transferred to a ViewLux high-throughput CCD imager (PerkinElmer) wherein single end-point measurements of luminescence are acquired using a clear filter. All reagents are diluted in an assay buffer consisting of 100 mM TEA (pH 7.6), 5 mM MgCl2 and 0.01% Tween-20.

Chain of phosphoglycerate mutase (Leishmania major) (Q4Q090 1-553): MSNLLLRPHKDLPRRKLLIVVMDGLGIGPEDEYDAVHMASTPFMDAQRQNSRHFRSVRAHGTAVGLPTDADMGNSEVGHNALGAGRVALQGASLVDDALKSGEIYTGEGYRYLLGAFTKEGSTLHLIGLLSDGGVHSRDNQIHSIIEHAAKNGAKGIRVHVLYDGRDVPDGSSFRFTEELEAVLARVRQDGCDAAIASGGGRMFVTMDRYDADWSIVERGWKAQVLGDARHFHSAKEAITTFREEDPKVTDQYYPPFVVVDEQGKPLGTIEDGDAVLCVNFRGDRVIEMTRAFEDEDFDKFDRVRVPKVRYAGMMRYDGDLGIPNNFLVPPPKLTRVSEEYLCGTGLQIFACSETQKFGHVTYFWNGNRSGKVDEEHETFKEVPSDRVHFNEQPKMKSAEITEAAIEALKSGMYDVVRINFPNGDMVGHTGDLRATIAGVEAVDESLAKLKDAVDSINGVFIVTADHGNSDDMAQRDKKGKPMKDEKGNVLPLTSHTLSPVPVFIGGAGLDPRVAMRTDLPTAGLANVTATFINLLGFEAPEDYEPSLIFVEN

| SMILES | Potency |
| --- | --- |
| CCCN(CCC)CCc1ccc(O)c(O)c1 | inactive |
| C[C@@H]1O[C@@H](O[C@H]2C[C@@H](O)[C@]3(CO)[C@@H]4C(CC[C@]3(O)C2)[C@@]2(O)CC[C@H]([C@@H]3COC(=O)C3)[C@@]2(C)C[C@H]4O)[C@H](O)[C@H](O)[C@H]1O (stereo not given in full) | inactive |
| CO[C@H]1CC=C2CCN3CCC4=C(CC(=O)OC4)[C@]23C1 | inactive |
| COc1cc(CC(C)N)c(OC)cc1I (stereo not given) | inactive |
| COc1ccc2c(c1)C13CCCCC1C(C2)N(C)CC3 (stereo not given) | inactive |
| NNC(N)=O | inactive |
| NC(=O)CI | inactive |
| CCCN1CC[C@@H]2c3cc(O)ccc3CC[C@@H]21 | inactive |
| CCCN(CCC)C1CCc2cccc(O)c2C1 (stereo not given) | inactive |
| CN(N=O)c1ccc(O)c(O)c1 | inactive |
| c1ccc2c(c1)[I+]c1ccccc1-2 | inactive |
| C[N+]1(C)C2CCC1CC(OC(=O)c1c[nH]c3ccccc13)C2 (stereo not given) | inactive |
| C=CCN(C1=NCCN1)c1c(Cl)cccc1Cl | inactive |
| CC(N)[C@H](O)c1ccc(O)c(O)c1 (stereo not given in full) | inactive |
| CCN1C[C@@]2(COC)C3[C@@H](OC)C4[C@@H]1C3([C@@H]1C[C@]3(O)[C@H](OC(=O)c5ccccc5)[C@@H]1[C@]4(OC(C)=O)[C@@H](O)[C@@H]3OC)[C@H](OC)C[C@H]2O | inactive |
| CCCN1CCc2cccc3c2[C@H]1Cc1ccc(O)c(O)c1-3 | inactive |
| NC(=O)c1ccc(OCC(O)CN2CC=C(c3ccc(F)cc3)CC2)cc1 (stereo not given) | inactive |
| CC(C)[C@@]1(NC(=O)[C@@H]2C[C@@H]3c4cccc5[nH]cc(c45)C[C@H]3N(C)C2)O[C@@]2(O)[C@@H]3CCCN3C(=O)[C@H](Cc3ccccc3)N2C1=O | inactive |
| Nc1ccc(CCN2CCN(c3cccc(C(F)(F)F)c3)CC2)cc1 | inactive |
| CC(N)Cc1c[nH]c2ccc(O)cc12 (stereo not given) | inactive |

| SMILES | Potency |
| --- | --- |
| CCCn1c(C)c(C(=O)c2ccc3ccccc3c2)c2ccccc21 | inactive |
| CCOC(=O)c1ncn2c1[C@@H]1CCCN1C(=O)c1cc(OC)ccc1-2 | inactive |
| O=[N+]([O-])c1cc(O)c(O)c([N+](=O)[O-])c1 | inactive |
| C[N+](C)(C)CC#CCOC(=O)Nc1cccc(Cl)c1 | inactive |
| Cc1o[nH]c(=O)c1CC(N)C(=O)O (stereo not given) | inactive |
| CC(=O)NBr | inactive |
| N[C@@H](CCl)C(=O)O | inactive |
| Oc1ccc2c3c1O[C@H]1c4oc5ccccc5c4C[C@@]4(O)C(C2)N(CC2CC2)CCC314 (stereo not given in full) | inactive |
| CN(N=O)c1cc(O)ccc1O | inactive |
| NC(=O)COc1c(F)cc(SCCNS(=O)(=O)c2ccccc2)cc1F | inactive |
| c1ccc2c(N3CCNCC3)cccc2c1 | inactive |
| CCN(CCCl)Cc1ccccc1Br | inactive |
| C[N+]1(C)CCN(c2ccccc2)CC1 | inactive |
| CCCC[N+]1(C)C2CC(OC(=O)[C@H](CO)c3ccccc3)CC1C1OC12 (stereo not given in full) | inactive |
| C#CCN[C@H](C)Cc1ccccc1 | inactive |
| C[C@H](N)CN1CCc2ccc(Br)cc21 | inactive |
| Clc1cc(I)cc(Cl)c1NC1=NCCN1 | inactive |
| C[C@]12Cc3cn4c(nc3C=C1CCC1C2CC[C@@]2(C)[C@H]1CC[C@@]2(O)C#N)nc1ccccc14 (stereo not given in full) | inactive |
| OCc1cnc[nH]1 | inactive |
| CCS(=O)(=O)Nc1cccc(C(=C2CCCCC2)c2cnc[nH]2)c1 | inactive |
